Bioassay records: PubChem BioAssay, National Center for Advancing Translational Sciences (NCATS)
Pol eta inh-1: inhibitors of human DNA polymerase eta. actives 1.2% (n = 390,000). AID 588591. Q9Y253. Potency, µM (top dose mostly 114 µM), without a hit: top-dose activity change, negative = inhibition, most hits filed as inhibitors. recombinant Pol eta, fluorescent DNA replication assay; further: potency means the concentration at half of the fitted maximal effect; on the % scale 0 is the no-effect control and ±100 the full control effect
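Pol eta (10 nM) was preincubated with compounds for 15 min at room temperature, after which fluorescent replication substrate (50 nM final) was added to start the reaction. Fluorescence was read kinetically at 0 and 10 min.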
Pol iota inh: DNA polymerase iota (human) inhibition; Q9UNA4; Pol iota fluorescent replication assay, 10 min; Potency, µM (top dose mostly 115 µM), for the others: at the highest dose activity, negative = inhibition, most hits filed as inhibitors; actives 1% (n = 390,000); AID 588590; further: potency means the concentration at half of the fitted maximal effect
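Pol iota at 10 nM preincubated 15 min with compounds at room temperature; reaction started with fluorescent substrate, 50 nM final. Fluorescence read kinetically at 0 and 10 min; buffer-only wells as negative control.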
POLB inh: DNA polymerase beta (human) inhibition | Pol beta primer extension/strand displacement, fluorescence kinetic | Potency, µM (doses to about 114 µM), for inactives: top-dose activity change, negative = inhibition, most hits filed as inhibitors | actives 1.3% (n = 340,000); further: potency means the concentration at half of the fitted maximal effect; on the % scale 0 is the no-effect control and ±100 the full control effect
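Values derive from four-parameter Hill fits of normalized kinetic data: reads at 0 and 10 min following addition of 50 nM substrate to 10 nM Pol beta preincubated 15 min with compound.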
WRN inhibitor: blocks human WRN helicase; WRN helicase unwinding, fluorescent forked duplex, kinetic; Potency, µM (series often up to 114 µM), without a hit: top-dose activity change, negative = inhibition, most hits filed as inhibitors; actives 0.46% (n = 360,000); Q14191; AID 651768; further: potency means the concentration at half of the fitted maximal effect; on the % scale 0 is the no-effect control and ±100 the full control effect; nearly all actives have a fitted effect of over 55% in size
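Enzyme (20 nM final) and test compound sit together 15 min at room temperature before substrate addition. Substrate is a single-forked duplex oligonucleotide (100 nM) labelled with fluorophore and quencher, with 2 mM ATP; helicase unwinding raises red fluorescence, read kinetically.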
FEN1 inhibitor: inhibitors of human flap endonuclease 1. Recombinant FEN1 flap cleavage, fluorescence, 15 min. Potency, µM (highest dose often 114 µM), for inactives: at the top dose activity change, negative = inhibition, most hits filed as inhibitors. actives 0.35% (n = 390,000). P39748. AID 588795; further: potency means the concentration at half of the fitted maximal effect; on the % scale 0 is the no-effect control and ±100 the full control effect; nearly all actives have a fitted effect of over 65% in size
Target sequence (P39748 whole entry, looked up): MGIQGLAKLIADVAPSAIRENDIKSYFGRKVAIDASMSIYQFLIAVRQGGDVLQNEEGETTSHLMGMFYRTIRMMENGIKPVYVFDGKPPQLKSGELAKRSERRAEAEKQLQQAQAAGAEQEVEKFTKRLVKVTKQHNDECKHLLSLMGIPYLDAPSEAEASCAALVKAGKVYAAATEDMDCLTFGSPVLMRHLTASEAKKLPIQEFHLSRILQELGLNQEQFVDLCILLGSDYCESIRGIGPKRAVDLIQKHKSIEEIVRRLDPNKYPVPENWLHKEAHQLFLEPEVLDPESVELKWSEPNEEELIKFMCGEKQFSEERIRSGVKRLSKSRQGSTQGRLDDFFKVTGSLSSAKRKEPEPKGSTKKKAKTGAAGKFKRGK
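FEN1 at 10 nM, compound pretreatment for 15 min (room temperature), 50 nM final substrate to initiate; endpoint reads at 0 and 15 min; DMSO-only plates used as vehicle background.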
Pol kappa inh-1: inhibitors of human DNA polymerase kappa | Potency, µM (top dose mostly 107 µM), without a hit: at the highest dose activity, negative = inhibition, most hits filed as inhibitors | actives 0.53% (n = 400,000) | purified Pol kappa, fluorescent DNA synthesis assay, 10 min | AID 588579; further: potency means the concentration at half of the fitted maximal effect; on the % scale 0 is the no-effect control and ±100 the full control effect
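Inhibition of 10 nM Pol kappa is measured by a fluorescent read-out at 0 and 10 min following addition of 50 nM substrate (final), with a 15-min room-temperature compound preincubation.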
GALK confirm: confirmation of human galactokinase (GALK) inhibitors | shares compounds with Pol eta inh-1 | purified GALK, Kinase-Glo ATP depletion luminescence | Potency, µM (titrated, usually from 115 µM), without a hit: top-dose activity, negative = inhibition, actives largely listed as inhibitors | actives 70% (n = 150) | AID 2015
Redox cycling: generates H2O2 by redox cycling, flagging GALK artifacts; shares compounds with Pol eta inh-1; Phenol red-HRP H2O2 redox cycling, absorbance 600 nm; Potency, µM (doses to about 115 µM), inactives show at the top dose activity change, negative = H2O2 signal, actives largely listed as inhibitors; actives 40% (n = 150)
HEK293 tox: counter-screen for GALK inhibitors: HEK293 cell cytotoxicity. shares compounds with Pol eta inh-1. HEK-293 viability, ATP luminescence (CellTiter-Glo), 24/48 h. Potency, µM (doses to about 46.1 µM), inactives show top-dose activity change, negative = cytotoxicity, actives largely listed as inhibitors. actives 10% (n = 170); further: potency means the concentration at half of the fitted maximal effect; on the % scale 0 is the no-effect control and ±100 the full control effect
Pol kappa inh-2: Pol kappa (human) inhibition, cherry-pick confirmation | shares compounds with Pol eta inh-1 | purified Pol-kappa, fluorescent strand-displacement substrate | Potency, µM, actives largely listed as inhibitors | actives 76% (n = 920) | AID 720501; further: potency means the concentration at half of the fitted maximal effect
Pol eta inh-2: Pol eta (human) inhibition, cherry-pick confirmation. shares compounds with Pol eta inh-1. Potency, µM, actives largely listed as inhibitors. actives 64% (n = 2,600). Pol eta primer extension, TAMRA/BHQ fluorescence, 10 min; further: potency means the concentration at half of the fitted maximal effect
Starred values were filed as active, the others as inactive; ? = inconclusive; . = no result given; [ ] = dose if it differs, or a comment. Shown are actives, neighbours in structure and some others; about 2.4% of the full set was active somewhere. The call rests on the fitted dose curve; in most records, active means well fitted curve in the direction sought with a large enough effect; inconclusive means small, poorly fitted or top-dose-only effect, or another doubt; inactive means no such curve, though single readings can be large; an effect the other way counts as inactive or inconclusive.

SMILES	Pol eta inh-1	Pol iota inh	POLB inh	WRN inhibitor	FEN1 inhibitor	Pol kappa inh-1	Pol eta inh-2	others
CCC(C)(NC(=O)Cc1c[nH]c2ccccc12)C(=O)NC1CCCCC1 (centres undefined)	-15%	-14%	1%	-30%[57.1 µM]	11%	4%	.
Cc1ccc(C)c(OCC(=O)Nn2c(C)nc3ccccc3c2=O)c1	-12%	5%	35%	-17%	4%	9%	.
CCc1cc(=O)[nH]c(SCc2nc(-c3ccccc3)no2)n1	-15%	7%	9%	.	-4%	-4%[60.1 µM]	.
Cc1cc(=O)oc2c(CN3CC(C)OC(C)C3)c(O)c(Cl)cc12 (centres undefined)	20µM*	35µM*	14µM*	?	-16%	?	?	Pol kappa inh-2=?
CC(C)(C)c1ccc2c(c1)OC(C(=O)N/N=C\c1ccc(-c3cccc(C(=O)O)c3)o1)CO2 (centres undefined)	11µM*	?	-37%	-14%[11.6 µM]	?	?	17*
Cc1cccn2c(=O)nc(SCC(=O)NCc3ccccc3)nc12	-18%	8%	.	7%	-1%	-6%	.
O=c1[nH]c(/C=C/c2ccc([N+](=O)[O-])cc2)c([N+](=O)[O-])c(=O)[nH]1	45µM*	?	-3%	-25%	-18%	-4%	?	GALK confirm=38µM*;Redox cycling=-2%;HEK293 tox=6%
CCN(CC)S(=O)(=O)c1ccc(NC(=O)Cc2cccs2)cc1	56µM*	?	28µM*	3%[11.6 µM]	-13%	-27%	?
Cc1cc(C(=O)Nc2ccc(Cl)cc2)c(C)n1Cc1cccs1	-21%	?	4%	2%[11.6 µM]	-7%	-14%	.
CC/C=C1/N=C2C(=O)N(C)C(=O)N=C2N(C)N1	.	-19%	.	.	-11%	-9%	.
CCOc1cccc(=O)c2c(C)n(-c3ccc(C(=O)O)cc3)c(C)c12	28µM*	?	22µM*	?	?	?	27*
Cc1cnc(C(=O)NCC(=O)Nc2ccccc2Br)cn1	32µM*	18µM*	.	-4%[11.6 µM]	1%	?	?	Pol kappa inh-2=?
Cc1ccc(S(=O)(=O)N2CCCC2CNC(=O)C(=O)Nc2ccccc2)cc1 (centres undefined)	-19%	-10%	.	-19%	33%	-4%	.
CC(C)(C)Nc1nc(Cl)nc(NC2CCCCC2)n1	-15%	35%	1%	-28%	3%	-8%	.
Cc1csc(=O)n1CC(=O)OCC(=O)Nc1ccccc1C(C)C	-19%	56%	.	1%	18%	7%	.
O=C(O)c1cccc(NS(=O)(=O)c2ccc(-c3ccc(S(=O)(=O)Nc4cccc(C(=O)O)c4)cc3)cc2)c1	?	?	?	-9%	?	50µM*	?	Pol kappa inh-2=21*
CCn1c(CSc2nnc(-c3ccncc3)n2CCOC)nc2cc(C(=O)O)ccc21	?	5%	?	?	?	-9%	.
O=C(NC1CC(=O)N(c2ccccc2)C1)C1CCCC1 (centres undefined)	-2%	4%	2%	.	-5%	1%[60.1 µM]	.
O=C(c1ccc([N+](=O)[O-])cc1)N1CCN(C(=O)c2ccco2)CC1	-10%	17%	-8%	5%	0%	-2%	.
O=C(NC1(O)C(=O)c2ccccc2C1=O)c1ccccc1	32µM*	6.3µM*	-6%	-19%	2%	-17%	.	GALK confirm=24µM*;Redox cycling=11µM*;HEK293 tox=-1%
Cc1ccc(S(=O)(=O)N2[C@@H](c3cccc(Cl)c3)C(C(=O)O)=CC[C@H]2c2ccc(C(C)C)cc2)cc1	89µM*	?	.	-4%[11.6 µM]	-9%	?	.	Pol kappa inh-2=?
O=C(Nc1ccc(Cl)cc1C(=O)O)c1ccc2c(c1)C(=O)N(Cc1ccco1)C2=O	79µM*	35µM*	?	-30%[57.1 µM]	?	?	?
O=C1CCCC2=C1C(c1ccc(Cl)cc1)N=C(Nc1nc3ccccc3o1)N2 (centres undefined)	.	-6%	.	.	-16%	1%	.	HEK293 tox=13%
CCN(Cc1ccncc1)C(=O)CCc1nnc(CCc2ccccc2OC)o1	-11%	-17%	-18%	5%	0%	2%	.
N#CCNC(=O)c1nn2c(C(F)(F)F)cc(-c3ccccc3)nc2c1Br	-22%	163%	15%	3%	10%	-7%	.
SMILES	Pol eta inh-1	Pol iota inh	POLB inh	WRN inhibitor	FEN1 inhibitor	Pol kappa inh-1	Pol eta inh-2	others
CCOc1cc(/C=C2\CCCC(C(=O)C(F)(F)F)=C2O)ccc1O	?	8%	50µM*	-33%	?	0%	.	Pol kappa inh-2=75*
CCOC(=O)c1csc(NC(=O)c2cc(OC)c(OC)c(OC)c2)n1	-1%	2%	0%	3%	5%	-3%	.
CCOC(=O)c1ccc(CC(=O)c2oc3cc(O)ccc3c2C)o1	-5%	57%	3%	-16%[57.1 µM]	-13%	-19%	.
Cc1ccn2c(=O)nc(SCC(=O)N3CCCCCC3)nc2c1	?	121%	.	-21%	1%	-5%	.
O=C1CC(c2ccc(O)c(O)c2)Oc2cc(O)cc(O)c21 (centres undefined)	22µM*	50µM*	?	?	?	16µM*	76*
COC(=O)c1ccc(COc2ccc3ccc(=O)oc3c2)o1	-13%	8%	-3%	-5%	-4%	4%	.
Cc1ccc(C2(C)NC(=O)N(CC(=O)N(Cc3ccccc3)C(C)(C)C)C2=O)cc1 (centres undefined)	-15%	78%	-15%	-2%	-2%	-11%	.
